The results in this text go back to publication PMC4081663, “Single-Nucleotide Mutation Matrix of NF-κB”.

NF-kB p50 homodimer, sequence (P19838 1-433): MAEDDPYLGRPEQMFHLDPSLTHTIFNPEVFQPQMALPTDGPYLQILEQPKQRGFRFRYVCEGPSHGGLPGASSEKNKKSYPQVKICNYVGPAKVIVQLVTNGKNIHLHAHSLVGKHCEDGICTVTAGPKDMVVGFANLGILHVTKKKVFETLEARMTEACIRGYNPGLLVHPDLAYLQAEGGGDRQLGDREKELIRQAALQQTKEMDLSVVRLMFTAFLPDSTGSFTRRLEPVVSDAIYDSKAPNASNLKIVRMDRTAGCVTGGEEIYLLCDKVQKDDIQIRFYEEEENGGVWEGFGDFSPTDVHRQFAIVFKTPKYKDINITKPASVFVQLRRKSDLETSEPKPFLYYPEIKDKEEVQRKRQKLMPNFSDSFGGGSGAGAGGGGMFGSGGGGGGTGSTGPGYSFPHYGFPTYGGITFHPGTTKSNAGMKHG

The test concerns the target NF-kB p50 homodimer (Homo sapiens, UniProt P19838 1-433). Put plainly: bimolecular dsDNA microarray; Bimolecular dsDNA microarray on aldehyde glass; probes annealed in 10 mM Tris-HCl pH 8.0, 100 mM NaCl, 1 mM EDTA; binding buffer and temperature as in ref 16, not stated; high values mean tight binding. Conditions: protein: commercial; tags: Cy3-labeled for microarray; chain copies: 2; label: 5' amino linker to the slide; dsDNA, one strand shown.
For GGGCCTTTCC, the binding signal stood at 20.5 a.u. As for GGGACTTTCG, the figure is 24.6 a.u; as for GGCACTTTCC, 19.2 a.u; as for TGGACTTTCC, 22.8 a.u. For GGGAGTTTCC, the binding signal was found to be 55.8 a.u. GGGACATTCC: the binding signal turned out to be 26.5 a.u. The same measure for GCGACTTTCC: 12.5 a.u; for AGGACTTTCC: 21.1 a.u; for GTGACTTTCC: 20.4 a.u.

GAGACTTTCC had a binding signal of 16.7 a.u. GGGACTTGCC yielded a binding signal of 18.8 a.u. The sequence GGGACTTCCC had a binding signal of 60.9 a.u.

For GGGACTTTAC, the binding signal was found to be 38.1 a.u. As for GGGACTTTTC, the binding signal stood at 29.6 a.u. GGGACTTTGC: the binding signal stood at 22.9 a.u. The sequence GGGGCTTTCC displayed a binding signal of 49.7 a.u.

Sequence GGGACTATCC returned a binding signal of 20 a.u. In turn, GGGTCTTTCC gave a binding signal of 28.6 a.u. Consider GGGACTGTCC, for which the binding signal was determined as 32.4 a.u.

Turning to GGTACTTTCC, the binding signal turned out to be 46.1 a.u. The sequence GGGAATTTCC yielded a binding signal of 57.5 a.u. GGGACTCTCC: the binding signal was found to be 24.8 a.u. In the case of GGGACGTTCC, the binding signal worked out at 25 a.u. Regarding GGGATTTTCC, the binding signal is 58.5 a.u. The sequence GGGACTTTCC returned a binding signal of 52.8 a.u. CGGACTTTCC showed a binding signal of 19.8 a.u.

GGAACTTTCC registered a binding signal of 31.4 a.u. The sequence GGGACCTTCC displayed a binding signal of 19.8 a.u. GGGACTTTCA gave a binding signal of 24.7 a.u. As to GGGACTTACC, the binding signal amounted to 25.4 a.u. As for GGGACTTTCT, the figure is 20.2 a.u.
